Assay results as given in the supplement of paper PMC12636033.
± gives the standard deviation of the averaged measurements. Over roughly 33,000 sequences, “E-score (rank enrichment, -0.5 to 0.5)” has its median near -0.0028; the highest 2% begin near 0.23. This is one part of a sample in which the highest values are shown more often than they occur.

System: 2Sb-muMax20 (muMax20 with two 1,3-bis(methyl)benzene Cys staples, A13C/A17C and Q88C/A92C, C-terminal Lys)
Assay: PBM 8-mer E-score (E-score (rank enrichment, -0.5 to 0.5)); higher = stronger preferential binding
Experimental: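 Protein binding microarray (universal PBM chip covering all 10-mers in fixed probe flanks) with chemically synthesized human Max(13-93) bHLH-LZ analogs (not full-length Max) bearing noncanonical residues (hArg, Tha, Aib, Nle at 65) and aromatic Cys staples. Read-out per 8-mer (and its reverse complement): E-score (rank-based enrichment, -0.5 to 0.5) and Z-score of median probe intensity.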

Sequence	PBM 8-mer E-score
GCCACTCC	-0.166 ± 0.023
TGAAGTAA	0.1 ± 0.05
ACCCCATG	0.253 ± 0.019
CGCCCCCC	-0.286 ± 0.14
ATTTAGCG	0.0611 ± 0.079
CCAACAGC	-0.068 ± 0.0017
GGCGCGAC	-0.163 ± 0.064
GACCTGGA	-0.164 ± 0.035
GTACTAAA	0.0714 ± 0.032
AAACACGT	0.238 ± 0.0029
CCTTCACG	-0.013 ± 0.075
CATTACCC	-0.0464 ± 0.014
ATTGTAGC	-0.106 ± 0.0083
AAGGTCCT	-0.112 ± 0.078
ACGTCTTA	-0.193 ± 0.025
CCCAAGTA	0.209 ± 0.045
CGTGCACG	0.357 ± 0.019
ATAATTTA	0.235 ± 0.015
GGCCGCAC	-0.0381 ± 0.06
AGCTACTA	0.0815 ± 0.033
AGTCCTCA	-0.113 ± 0.048
ATCCCCAG	0.0369 ± 0.07
ATGCATTC	0.248 ± 0.054
ACATCATA	0.243 ± 0.0089
CAGCCTCG	-0.0714 ± 0.034

Sequence	PBM 8-mer E-score
CAATATTA	0.106 ± 0.017
CCCCAACC	0.131 ± 0.087
CGTGGGCA	0.00349 ± 0.003
AGGTACAA	0.0983 ± 0.038
AAGACGTC	0.0152 ± 0.028
TTAATTAA	0.281 ± 0.08
ACAATACT	0.098 ± 0.011
CGCCGGAG	-0.226 ± 0.023
ATTAAGTG	0.122 ± 0.011
CACGTGAC	0.386 ± 0.011
ACGTACGT	0.0796 ± 0.0024
AAAGGTAG	0.176 ± 0.01
CGAGTCAG	-0.177 ± 0.05
AATCACTC	-0.0758 ± 0.076
ACTACACG	0.0218 ± 0.034
ATCACGCC	0.0526 ± 0.033
CAATAACA	0.232 ± 0.0098
ACCCACCG	0.0752 ± 0.014
GTATATAC	0.296 ± 0.039
AAAACATA	0.1684 ± 0.0003
ATTCATAG	0.0979 ± 0.039
CTATACCA	0.214 ± 0.036
CCTTACTC	0.123 ± 0.032
GACACATA	0.0252 ± 0.086
CGGCGGGC	-0.184 ± 0.073

Sequence	PBM 8-mer E-score
GTCTTCAC	-0.127 ± 0.079
CACTCCGG	-0.0338 ± 0.0072
AAGGTTCC	-0.178 ± 0.069
GCTGGCTA	-0.249 ± 0.011
GGACACAC	-0.0301 ± 0.051
CCTCTACA	0.0181 ± 0.028
TGGTATAA	0.239 ± 0.0046
CACTTGGG	0.176 ± 0.012
CTACAACA	0.0685 ± 0.041
CTACTAAC	0.271 ± 0.02
GTGCAATA	0.118 ± 0.07
CACATGTA	0.338 ± 0.0074
CTATTATA	0.0823 ± 0.013
ATATATTA	0.241 ± 0.036
ACTTACTA	0.258 ± 0.042
ATAATCAT	0.241 ± 0.044
GATACAAC	0.0906 ± 0.034
CATGTTTC	0.05 ± 0.033
GCTAAAGA	0.0447 ± 0.088
CCCCCAAA	-0.215 ± 0.027
CTGATTAA	0.0112 ± 0.038
CCGTGATA	-0.132 ± 0.043
CCCGACAC	-0.0833 ± 0.071
ACATCGGT	-0.142 ± 0.022
GTTGATTA	0.259 ± 0.0094

Sequence	PBM 8-mer E-score
CTTGGAAC	0.128 ± 0.018
GGACACGA	-0.122 ± 0.0082
GCTGCAAA	-0.0134 ± 0.061
AACATGTC	0.11 ± 0.051
ATATATGG	0.279 ± 0.025
CTTAATGC	0.234 ± 0.011
TAAATATA	0.238 ± 0.0035
AAAGATAA	0.124 ± 0.033
AATTGGAG	0.0796 ± 0.067
AATTGAAA	0.272 ± 0.014
ACACAAGA	0.0809 ± 0.01
CAGAAAAA	-0.0726 ± 0.05
CTGACCAC	-0.0726 ± 0.025
ACCCATAG	0.0412 ± 0.039
AACCACGA	0.068 ± 0.082
AAATATGT	0.148 ± 0.031
CCGCCTCG	-0.04 ± 0.07
GGAGGGAC	-0.162 ± 0.097
ATTGTGTC	0.0993 ± 0.063
GGTTCGCA	-0.146 ± 0.0032
TACCCCCA	-0.0172 ± 0.023
CTATCAAG	0.0675 ± 0.11
CCTCCCAA	0.0447 ± 0.088
ATCCCCTA	0.2799 ± 0.00079
GGCTTCAC	-0.204 ± 0.1

Sequence	PBM 8-mer E-score
CGATATAC	0.156 ± 0.025
CCTATCGA	0.15 ± 0.023
AAGGGGCT	0.276 ± 0.0072
AGCATTAT	0.224 ± 0.0032
AAGTTGAA	0.0152 ± 0.0042
CCGATCAG	-0.247 ± 0.028
GGTAATTA	0.24 ± 0.0065
AATTGGGA	0.218 ± 0.012
GACATCTA	-0.1 ± 0.066
GGCCACGA	-0.0901 ± 0.0031
ACGCATAA	0.17 ± 0.01
GTTAGTTA	0.108 ± 0.058
GGCCCCAA	0.134 ± 0.045
CTCTAATA	0.0986 ± 0.022
AAATATAT	0.313 ± 0.02
CATAATAA	0.123 ± 0.049
CTAATCAA	0.277 ± 0.014
AACAGTTC	0.0164 ± 0.036
ACCATAAC	0.1 ± 0.012
AACATATT	0.2329 ± 0.0015
ATCACGTC	0.0586 ± 0.042
TCACGTAA	-0.031 ± 0.021
CGATGGTA	-0.0858 ± 0.023
GCTTCTCC	0.0389 ± 0.0059
ACCGAGAG	-0.0606 ± 0.0036

Sequence	PBM 8-mer E-score
ACGTGGAC	0.15 ± 0.054
AATTGTAA	0.165 ± 0.011
TGGTGTAA	0.249 ± 0.037
AGTCATTC	0.129 ± 0.077
ATCCCCTC	0.2637 ± 0.0019
ACTCACTC	0.00443 ± 0.03
TTAATCAA	0.0337 ± 0.0076
GCTGTGCA	-0.0668 ± 0.075
CATAGACA	0.0657 ± 0.028
GAGTGCCA	-0.0641 ± 0.028
AAAAGGCA	0.0454 ± 0.064
CGCTAATA	0.0712 ± 0.011
AACGCTCT	-0.0435 ± 0.014
ATGGTGCA	0.196 ± 0.05
CGGGTTAA	-0.0694 ± 0.12
AAGACACG	0.23 ± 0.029
ACTTGTTA	0.173 ± 0.0031
AGTGGGTG	0.259 ± 0.0086
GGACGTGA	-0.108 ± 0.045
CTGTTTAA	0.0361 ± 0.028
CAAAATAG	0.0583 ± 0.12
AGACTGCC	-0.138 ± 0.008
AACATTAC	0.17 ± 0.015
ATATTATC	0.112 ± 0.0097
ACTATATG	0.143 ± 0.052

Sequence	PBM 8-mer E-score
TATATACA	0.173 ± 0.0038
AGTCTCTG	-0.178 ± 0.037
GGGCGGAA	0.111 ± 0.07
ATGCCGCA	0.0568 ± 0.0082
AGGAGGTC	-0.222 ± 0.015
ACATGCAC	0.0993 ± 0.062
ACAGAAAC	0.126 ± 0.0055
AGTATTAC	0.236 ± 0.075
TTCAGGAA	-0.0598 ± 0.038
ACGTGGTC	0.111 ± 0.0094
ATAGCAAT	0.234 ± 0.05
ACTACTAC	0.0819 ± 0.046
ACAGCAAC	-0.0541 ± 0.075
ATCACCCC	0.27 ± 0.0061
ATTGGCAA	0.105 ± 0.047
CCTACTAG	0.0815 ± 0.034
GACGTATA	0.0136 ± 0.0084
AGGGGCAC	-0.0355 ± 0.044
TAACATAA	0.217 ± 0.058
CCATATGG	0.322 ± 0.0072
CACACGTC	-0.172 ± 0.057
ATAGGGTA	0.123 ± 0.025
AGAGTGAC	-0.11 ± 0.0053
